# Key:
# Assay in all cases: DAPPL (digital affinity profiling via proximity ligation, sequencing); 10 mM Tris-HCl pH 7.5, 50 mM NaCl, 1 mM DTT, 4% glycerol, room temperature, 30 min; GST-TFs on glutathione beads, 16-mer random dsDNA library, 0.1% formaldehyde crosslink after washing; high values mean tight binding
# FLI1 = target: T1, FLI1 (Homo sapiens, UniProt Q01543 1-452); conditions: protein: recombinant; tags: N-terminal GST; dsDNA, one strand shown
# T1 sequence: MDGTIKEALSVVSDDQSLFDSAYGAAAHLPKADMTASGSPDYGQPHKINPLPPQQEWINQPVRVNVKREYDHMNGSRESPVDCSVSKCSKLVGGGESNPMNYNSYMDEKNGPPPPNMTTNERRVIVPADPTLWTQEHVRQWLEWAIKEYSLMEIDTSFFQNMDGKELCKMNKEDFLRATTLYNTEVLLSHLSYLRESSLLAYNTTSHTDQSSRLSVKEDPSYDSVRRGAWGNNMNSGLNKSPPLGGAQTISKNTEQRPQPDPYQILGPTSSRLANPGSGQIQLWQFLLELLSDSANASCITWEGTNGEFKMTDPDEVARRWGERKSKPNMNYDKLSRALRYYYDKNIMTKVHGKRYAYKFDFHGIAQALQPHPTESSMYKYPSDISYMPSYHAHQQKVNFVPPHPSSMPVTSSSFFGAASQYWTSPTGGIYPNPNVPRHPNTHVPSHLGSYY
# In short: (§1)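 Binding signal is given per hexamer as its read frequency for a factor divided by its frequency in the tag-only sample. GST-fused human transcription factors were expressed in yeast, captured on glutathione beads, barcoded with DNA and pooled with that sample, then incubated with 200 nmole of a 16-mer random double-stranded DNA library in Tris/NaCl/DTT/glycerol buffer for 30 min at room temperature. The pools were then washed, crosslinked, proximity-ligated, amplified by PCR and sequenced on an Illumina NextSeq500.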
# ELK1 = target: T2, ELK1 (Homo sapiens, UniProt P19419 1-428); conditions: protein: recombinant; tags: N-terminal GST; dsDNA, one strand shown
# T2 sequence: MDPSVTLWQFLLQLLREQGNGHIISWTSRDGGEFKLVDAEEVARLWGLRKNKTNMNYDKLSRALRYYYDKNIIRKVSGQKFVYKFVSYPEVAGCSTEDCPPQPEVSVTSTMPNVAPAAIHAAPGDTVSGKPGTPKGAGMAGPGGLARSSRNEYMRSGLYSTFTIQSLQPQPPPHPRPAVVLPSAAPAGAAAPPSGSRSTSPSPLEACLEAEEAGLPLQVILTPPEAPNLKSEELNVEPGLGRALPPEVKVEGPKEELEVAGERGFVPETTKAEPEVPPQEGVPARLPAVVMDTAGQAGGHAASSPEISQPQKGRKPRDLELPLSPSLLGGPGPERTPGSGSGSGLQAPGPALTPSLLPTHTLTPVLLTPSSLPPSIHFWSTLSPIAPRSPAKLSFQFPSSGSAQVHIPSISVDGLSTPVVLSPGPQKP
# In short: as §1
# GABPA = target: T3, GABPA (Homo sapiens, UniProt Q06546 1-454); conditions: protein: recombinant; tags: N-terminal GST; dsDNA, one strand shown
# T3 sequence: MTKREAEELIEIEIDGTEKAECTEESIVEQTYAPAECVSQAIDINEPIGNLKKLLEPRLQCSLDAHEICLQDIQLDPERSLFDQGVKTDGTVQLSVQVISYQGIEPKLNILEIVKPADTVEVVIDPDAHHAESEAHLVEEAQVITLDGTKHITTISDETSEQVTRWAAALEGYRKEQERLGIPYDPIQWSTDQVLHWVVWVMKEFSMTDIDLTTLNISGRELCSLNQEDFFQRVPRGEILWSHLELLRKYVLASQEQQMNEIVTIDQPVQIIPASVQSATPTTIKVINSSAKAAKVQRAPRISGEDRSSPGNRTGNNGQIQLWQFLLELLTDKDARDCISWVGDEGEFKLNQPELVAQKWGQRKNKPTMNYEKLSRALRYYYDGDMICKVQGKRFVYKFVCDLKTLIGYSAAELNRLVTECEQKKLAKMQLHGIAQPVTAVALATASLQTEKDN
# In short: as §1
# ERG = target: T4, ERG (Homo sapiens, UniProt P11308 1-479); conditions: protein: recombinant; tags: N-terminal GST; dsDNA, one strand shown
# T4 sequence: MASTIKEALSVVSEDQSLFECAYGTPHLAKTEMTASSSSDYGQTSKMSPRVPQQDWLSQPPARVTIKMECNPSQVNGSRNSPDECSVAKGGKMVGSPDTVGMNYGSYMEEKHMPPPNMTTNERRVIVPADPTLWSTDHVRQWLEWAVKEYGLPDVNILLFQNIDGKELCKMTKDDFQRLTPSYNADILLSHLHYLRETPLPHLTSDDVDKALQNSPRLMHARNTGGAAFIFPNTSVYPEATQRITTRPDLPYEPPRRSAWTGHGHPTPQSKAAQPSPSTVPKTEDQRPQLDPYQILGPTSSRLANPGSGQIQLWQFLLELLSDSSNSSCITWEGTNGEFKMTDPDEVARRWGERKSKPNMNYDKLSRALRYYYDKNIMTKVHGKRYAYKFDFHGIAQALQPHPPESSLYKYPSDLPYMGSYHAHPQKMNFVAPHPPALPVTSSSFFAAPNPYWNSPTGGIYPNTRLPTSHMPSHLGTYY
# In short: as §1
# ELF1 = ELF1 (Homo sapiens, UniProt P32519 1-619); conditions: protein: recombinant; tags: N-terminal GST; dsDNA, one strand shown
# Chain of ELF1 (P32519 whole entry): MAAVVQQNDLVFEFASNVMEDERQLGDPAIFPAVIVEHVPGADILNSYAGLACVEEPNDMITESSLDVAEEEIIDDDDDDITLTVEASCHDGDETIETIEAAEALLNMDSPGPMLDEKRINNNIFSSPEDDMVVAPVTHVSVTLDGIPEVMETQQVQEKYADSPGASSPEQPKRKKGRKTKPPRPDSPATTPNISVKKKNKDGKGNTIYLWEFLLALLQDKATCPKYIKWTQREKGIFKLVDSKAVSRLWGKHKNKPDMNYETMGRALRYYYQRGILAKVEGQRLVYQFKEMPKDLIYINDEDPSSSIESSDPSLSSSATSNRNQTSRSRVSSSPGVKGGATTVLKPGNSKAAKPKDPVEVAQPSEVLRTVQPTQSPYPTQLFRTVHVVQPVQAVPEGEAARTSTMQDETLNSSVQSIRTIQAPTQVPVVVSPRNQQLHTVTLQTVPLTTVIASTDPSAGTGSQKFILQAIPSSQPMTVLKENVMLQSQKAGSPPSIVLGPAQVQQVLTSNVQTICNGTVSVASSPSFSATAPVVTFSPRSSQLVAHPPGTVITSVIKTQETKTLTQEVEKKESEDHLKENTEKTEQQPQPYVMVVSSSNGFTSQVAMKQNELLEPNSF
# In short: as §1
# EHF = target: T5, EHF (Homo sapiens, UniProt Q9NZC4 1-300); conditions: protein: recombinant; tags: N-terminal GST; dsDNA, one strand shown
# T5 sequence: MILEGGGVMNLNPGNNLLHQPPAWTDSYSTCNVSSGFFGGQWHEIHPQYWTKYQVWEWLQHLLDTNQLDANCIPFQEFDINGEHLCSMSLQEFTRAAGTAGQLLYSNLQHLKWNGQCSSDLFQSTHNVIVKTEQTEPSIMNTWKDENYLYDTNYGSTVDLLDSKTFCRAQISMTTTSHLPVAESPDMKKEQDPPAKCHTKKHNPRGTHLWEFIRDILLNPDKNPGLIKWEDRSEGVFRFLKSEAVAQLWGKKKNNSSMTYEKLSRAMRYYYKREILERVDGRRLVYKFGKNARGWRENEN
# In short: as §1
# SPI1 = SPI1 (Homo sapiens, UniProt P17947 1-270); conditions: protein: recombinant; tags: N-terminal GST; dsDNA, one strand shown
# In short: as §1
# SPIB = SPIB (Homo sapiens, UniProt Q01892 1-262); conditions: protein: recombinant; tags: N-terminal GST; dsDNA, one strand shown
# Chain of SPIB (Q01892 whole entry): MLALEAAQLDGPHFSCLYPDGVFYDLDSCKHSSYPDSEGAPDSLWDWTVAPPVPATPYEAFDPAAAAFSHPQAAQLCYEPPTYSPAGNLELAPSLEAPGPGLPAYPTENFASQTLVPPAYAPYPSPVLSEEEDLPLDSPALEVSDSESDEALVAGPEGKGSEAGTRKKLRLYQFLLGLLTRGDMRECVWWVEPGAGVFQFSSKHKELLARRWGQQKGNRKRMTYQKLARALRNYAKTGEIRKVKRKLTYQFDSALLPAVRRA
# In short: as §1
# ELK3 = target: T6, ELK3 (Homo sapiens, UniProt P41970 1-407); conditions: protein: recombinant; tags: N-terminal GST; dsDNA, one strand shown
# T6 sequence: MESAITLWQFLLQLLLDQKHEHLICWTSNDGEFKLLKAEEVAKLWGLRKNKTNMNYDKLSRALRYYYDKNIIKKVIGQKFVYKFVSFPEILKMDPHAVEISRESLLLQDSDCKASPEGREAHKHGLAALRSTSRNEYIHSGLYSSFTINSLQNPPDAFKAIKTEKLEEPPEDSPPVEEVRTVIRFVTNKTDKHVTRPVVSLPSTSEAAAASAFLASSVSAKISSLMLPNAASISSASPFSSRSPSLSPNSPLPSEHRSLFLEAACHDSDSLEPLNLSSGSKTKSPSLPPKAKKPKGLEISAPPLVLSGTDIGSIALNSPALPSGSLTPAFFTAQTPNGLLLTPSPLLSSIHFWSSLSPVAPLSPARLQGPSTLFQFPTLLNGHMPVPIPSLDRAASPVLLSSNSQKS
# In short: as §1
# FEV = target: T7, FEV (Homo sapiens, UniProt Q99581 1-238); conditions: protein: recombinant; tags: N-terminal GST; dsDNA, one strand shown
# T7 sequence: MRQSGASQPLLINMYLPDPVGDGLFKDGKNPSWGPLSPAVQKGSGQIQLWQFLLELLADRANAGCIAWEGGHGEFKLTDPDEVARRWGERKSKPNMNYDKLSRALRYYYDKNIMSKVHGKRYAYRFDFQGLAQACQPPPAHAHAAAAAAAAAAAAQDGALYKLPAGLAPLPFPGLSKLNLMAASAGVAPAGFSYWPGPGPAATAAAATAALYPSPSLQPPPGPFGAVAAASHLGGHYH
# In short: as §1
# ETV5 = ETV5 (Homo sapiens, UniProt P41161 1-510); conditions: protein: recombinant; tags: N-terminal GST; dsDNA, one strand shown
# Chain of ETV5 (P41161 whole entry): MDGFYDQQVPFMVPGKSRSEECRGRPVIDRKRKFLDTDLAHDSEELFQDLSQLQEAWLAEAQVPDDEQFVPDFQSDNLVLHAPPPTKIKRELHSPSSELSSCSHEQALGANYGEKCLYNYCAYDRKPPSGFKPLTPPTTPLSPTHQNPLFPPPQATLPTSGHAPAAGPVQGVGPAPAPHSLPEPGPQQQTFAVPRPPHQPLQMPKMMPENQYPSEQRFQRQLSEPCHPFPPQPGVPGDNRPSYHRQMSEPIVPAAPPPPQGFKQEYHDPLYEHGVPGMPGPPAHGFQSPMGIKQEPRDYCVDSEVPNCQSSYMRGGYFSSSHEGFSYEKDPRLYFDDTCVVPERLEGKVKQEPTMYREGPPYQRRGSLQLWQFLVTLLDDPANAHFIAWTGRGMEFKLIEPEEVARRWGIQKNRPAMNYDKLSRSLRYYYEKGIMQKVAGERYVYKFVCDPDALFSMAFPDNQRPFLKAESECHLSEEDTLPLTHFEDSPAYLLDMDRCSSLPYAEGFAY
# In short: as §1
# HSF1 = HSF1 (Homo sapiens, UniProt Q00613 1-529); conditions: protein: recombinant; tags: N-terminal GST; chain copies: 3; dsDNA, one strand shown
# Chain of HSF1 (Q00613 whole entry): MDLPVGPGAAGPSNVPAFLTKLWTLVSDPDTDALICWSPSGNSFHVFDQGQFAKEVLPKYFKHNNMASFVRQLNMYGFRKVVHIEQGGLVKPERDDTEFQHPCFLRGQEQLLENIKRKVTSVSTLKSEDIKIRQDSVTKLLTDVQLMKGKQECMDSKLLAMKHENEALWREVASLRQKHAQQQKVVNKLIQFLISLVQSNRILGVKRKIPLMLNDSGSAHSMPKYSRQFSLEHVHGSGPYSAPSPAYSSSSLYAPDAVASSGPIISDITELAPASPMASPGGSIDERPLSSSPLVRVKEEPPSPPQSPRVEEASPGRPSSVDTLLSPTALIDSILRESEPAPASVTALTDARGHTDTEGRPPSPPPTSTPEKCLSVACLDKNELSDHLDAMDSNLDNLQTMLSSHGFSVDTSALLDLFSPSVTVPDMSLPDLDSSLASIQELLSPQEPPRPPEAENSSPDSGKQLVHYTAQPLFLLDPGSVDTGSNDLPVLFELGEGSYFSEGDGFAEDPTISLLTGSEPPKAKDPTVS
# In short: as §1
# SPIC = target: T8, SPIC (Homo sapiens, UniProt Q8N5J4 1-248); conditions: protein: recombinant; tags: N-terminal GST; dsDNA, one strand shown
# T8 sequence: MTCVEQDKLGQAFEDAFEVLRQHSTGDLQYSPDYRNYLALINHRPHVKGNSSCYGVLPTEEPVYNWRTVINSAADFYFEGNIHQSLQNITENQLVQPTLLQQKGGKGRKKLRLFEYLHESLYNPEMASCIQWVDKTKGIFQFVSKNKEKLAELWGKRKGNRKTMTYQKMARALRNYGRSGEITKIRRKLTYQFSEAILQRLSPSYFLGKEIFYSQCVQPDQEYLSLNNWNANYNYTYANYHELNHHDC
# In short: as §1
# ELF4 = ELF4 (Homo sapiens, UniProt Q99607 1-663); conditions: protein: recombinant; tags: N-terminal GST; dsDNA, one strand shown
# Chain of ELF4 (Q99607 whole entry): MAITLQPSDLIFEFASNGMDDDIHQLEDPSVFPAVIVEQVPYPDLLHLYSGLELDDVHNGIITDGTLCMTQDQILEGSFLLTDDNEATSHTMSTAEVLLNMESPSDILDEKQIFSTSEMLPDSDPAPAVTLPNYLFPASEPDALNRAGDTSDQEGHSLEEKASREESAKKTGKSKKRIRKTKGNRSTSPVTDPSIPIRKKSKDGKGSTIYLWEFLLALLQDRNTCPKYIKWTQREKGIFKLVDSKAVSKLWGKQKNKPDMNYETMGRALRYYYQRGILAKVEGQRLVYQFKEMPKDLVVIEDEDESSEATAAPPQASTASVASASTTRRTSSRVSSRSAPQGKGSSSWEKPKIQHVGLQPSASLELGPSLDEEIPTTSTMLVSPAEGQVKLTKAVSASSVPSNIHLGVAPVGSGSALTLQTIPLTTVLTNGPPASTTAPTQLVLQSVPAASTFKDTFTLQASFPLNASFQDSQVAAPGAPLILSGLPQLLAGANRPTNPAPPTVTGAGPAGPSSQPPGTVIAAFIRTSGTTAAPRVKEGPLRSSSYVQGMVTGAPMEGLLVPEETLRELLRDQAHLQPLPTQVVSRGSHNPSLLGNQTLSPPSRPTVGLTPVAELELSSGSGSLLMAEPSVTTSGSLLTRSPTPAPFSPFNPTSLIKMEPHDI
# In short: as §1
# ELK4 = target: T9, ELK4 (Homo sapiens, UniProt P28324-2 1-405); conditions: protein: recombinant; tags: N-terminal GST; dsDNA, one strand shown
# T9 sequence: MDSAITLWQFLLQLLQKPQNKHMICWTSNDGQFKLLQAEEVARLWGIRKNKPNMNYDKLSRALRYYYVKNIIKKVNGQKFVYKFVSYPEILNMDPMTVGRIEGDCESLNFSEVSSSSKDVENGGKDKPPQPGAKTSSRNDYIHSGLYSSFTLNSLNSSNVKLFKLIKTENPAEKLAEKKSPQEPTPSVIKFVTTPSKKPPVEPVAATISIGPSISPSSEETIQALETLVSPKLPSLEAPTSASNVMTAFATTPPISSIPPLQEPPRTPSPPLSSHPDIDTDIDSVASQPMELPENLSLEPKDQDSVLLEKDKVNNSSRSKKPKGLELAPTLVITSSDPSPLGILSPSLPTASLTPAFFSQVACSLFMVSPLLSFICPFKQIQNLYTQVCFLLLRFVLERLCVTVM
# In short: as §1
# ETV2 = target: T10, ETV2 (Homo sapiens, UniProt O00321 1-342); conditions: protein: recombinant; tags: N-terminal GST; dsDNA, one strand shown
# T10 sequence: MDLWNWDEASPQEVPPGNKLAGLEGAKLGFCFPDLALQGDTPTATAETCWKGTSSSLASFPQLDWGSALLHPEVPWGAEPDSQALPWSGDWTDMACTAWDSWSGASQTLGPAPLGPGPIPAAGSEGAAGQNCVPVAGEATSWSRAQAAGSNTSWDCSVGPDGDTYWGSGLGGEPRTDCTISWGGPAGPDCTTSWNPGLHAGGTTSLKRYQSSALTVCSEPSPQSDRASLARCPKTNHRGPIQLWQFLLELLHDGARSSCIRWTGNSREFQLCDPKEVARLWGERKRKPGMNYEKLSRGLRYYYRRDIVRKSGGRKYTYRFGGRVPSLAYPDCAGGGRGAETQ
# In short: as §1
# ELF3 = target: T11, ELF3 (Homo sapiens, UniProt P78545 1-371); conditions: protein: recombinant; tags: N-terminal GST; dsDNA, one strand shown
# T11 sequence: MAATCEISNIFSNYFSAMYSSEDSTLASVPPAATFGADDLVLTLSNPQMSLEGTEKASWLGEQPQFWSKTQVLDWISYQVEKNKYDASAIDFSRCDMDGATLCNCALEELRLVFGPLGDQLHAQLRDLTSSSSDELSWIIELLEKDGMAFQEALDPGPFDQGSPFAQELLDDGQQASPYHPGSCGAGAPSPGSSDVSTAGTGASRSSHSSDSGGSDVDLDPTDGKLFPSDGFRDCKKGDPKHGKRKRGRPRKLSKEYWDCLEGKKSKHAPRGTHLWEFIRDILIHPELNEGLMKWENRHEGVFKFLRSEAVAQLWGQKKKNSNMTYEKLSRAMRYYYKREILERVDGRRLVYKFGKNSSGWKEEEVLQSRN
# In short: as §1
# CRX = CRX (Homo sapiens, UniProt O43186 1-299); conditions: protein: recombinant; tags: N-terminal GST; dsDNA, one strand shown
# Chain of CRX (O43186 whole entry): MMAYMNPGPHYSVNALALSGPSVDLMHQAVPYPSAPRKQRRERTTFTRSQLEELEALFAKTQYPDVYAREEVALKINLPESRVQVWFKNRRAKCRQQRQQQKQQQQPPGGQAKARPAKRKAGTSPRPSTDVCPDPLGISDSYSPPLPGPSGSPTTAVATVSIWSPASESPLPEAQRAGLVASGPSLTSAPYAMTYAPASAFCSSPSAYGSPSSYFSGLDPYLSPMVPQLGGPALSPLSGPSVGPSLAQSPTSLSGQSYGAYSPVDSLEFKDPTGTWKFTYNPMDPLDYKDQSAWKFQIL
# In short: as §1
# ETV1 = ETV1 (Homo sapiens, UniProt P50549 1-477); conditions: protein: recombinant; tags: N-terminal GST; dsDNA, one strand shown
# Chain of ETV1 (P50549 whole entry): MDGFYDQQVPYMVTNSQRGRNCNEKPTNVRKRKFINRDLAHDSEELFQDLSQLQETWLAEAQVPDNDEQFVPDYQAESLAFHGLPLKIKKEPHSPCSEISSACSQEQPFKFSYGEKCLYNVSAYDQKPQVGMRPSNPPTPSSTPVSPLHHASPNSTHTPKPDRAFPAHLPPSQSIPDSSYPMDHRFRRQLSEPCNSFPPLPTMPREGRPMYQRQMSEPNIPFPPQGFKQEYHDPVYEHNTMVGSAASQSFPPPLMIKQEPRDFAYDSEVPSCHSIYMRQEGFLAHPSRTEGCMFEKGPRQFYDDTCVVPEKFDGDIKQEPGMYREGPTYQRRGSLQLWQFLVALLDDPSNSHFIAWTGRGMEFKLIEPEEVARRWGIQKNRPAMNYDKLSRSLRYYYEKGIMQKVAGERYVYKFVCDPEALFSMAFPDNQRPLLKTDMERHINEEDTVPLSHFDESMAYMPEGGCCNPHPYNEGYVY
# In short: as §1
sequence,measurement,setting,value
ACGGAT,binding signal,FLI1,"1.27 fold enrichment (6-mer frequency, TF over GST control)"
same,binding signal,ELK1,"1.21 fold enrichment (6-mer frequency, TF over GST control)"
same,binding signal,GABPA,"1.21 fold enrichment (6-mer frequency, TF over GST control)"
same,binding signal,ERG,"1.37 fold enrichment (6-mer frequency, TF over GST control)"
same,binding signal,ELF1,"1.22 fold enrichment (6-mer frequency, TF over GST control)"
same,binding signal,EHF,"1.3 fold enrichment (6-mer frequency, TF over GST control)"
same,binding signal,SPI1,"1.2 fold enrichment (6-mer frequency, TF over GST control)"
same,binding signal,SPIB,"1.19 fold enrichment (6-mer frequency, TF over GST control)"
same,binding signal,ELK3,"1.29 fold enrichment (6-mer frequency, TF over GST control)"
same,binding signal,FEV,"1.54 fold enrichment (6-mer frequency, TF over GST control)"
same,binding signal,ETV5,"1.32 fold enrichment (6-mer frequency, TF over GST control)"
same,binding signal,HSF1,"1.18 fold enrichment (6-mer frequency, TF over GST control)"
same,binding signal,SPIC,"1.38 fold enrichment (6-mer frequency, TF over GST control)"
same,binding signal,ELF4,"1.19 fold enrichment (6-mer frequency, TF over GST control)"
same,binding signal,ELK4,"1.12 fold enrichment (6-mer frequency, TF over GST control)"
same,binding signal,ETV2,"1.2 fold enrichment (6-mer frequency, TF over GST control)"
same,binding signal,ELF3,"1.3 fold enrichment (6-mer frequency, TF over GST control)"
same,binding signal,CRX,"1.61 fold enrichment (6-mer frequency, TF over GST control)"
same,binding signal,ETV1,"1.23 fold enrichment (6-mer frequency, TF over GST control)"

# Source: PMC7862700, “An all-to-all approach to the identification of sequence-specific readers for epigenetic DNA modifications on cytosine”
